Hit rate of the full screen: of about 360,000 compounds, about 270 (0.075%) were called active. Calls follow the shape of the dose curve; as a rule, active = well fitted activation curve with a large enough effect; inconclusive = small, poorly fitted or top-dose-only effect; inactive = no such curve, though single readings can be large or run the other way. What follows is part of a selection rich in actives, with near analogues and random picks from the rest.
Target: Rap guanine nucleotide exchange factor 3 (Homo sapiens) (UniProt O95398)
Sequence (O95398 whole entry, looked up): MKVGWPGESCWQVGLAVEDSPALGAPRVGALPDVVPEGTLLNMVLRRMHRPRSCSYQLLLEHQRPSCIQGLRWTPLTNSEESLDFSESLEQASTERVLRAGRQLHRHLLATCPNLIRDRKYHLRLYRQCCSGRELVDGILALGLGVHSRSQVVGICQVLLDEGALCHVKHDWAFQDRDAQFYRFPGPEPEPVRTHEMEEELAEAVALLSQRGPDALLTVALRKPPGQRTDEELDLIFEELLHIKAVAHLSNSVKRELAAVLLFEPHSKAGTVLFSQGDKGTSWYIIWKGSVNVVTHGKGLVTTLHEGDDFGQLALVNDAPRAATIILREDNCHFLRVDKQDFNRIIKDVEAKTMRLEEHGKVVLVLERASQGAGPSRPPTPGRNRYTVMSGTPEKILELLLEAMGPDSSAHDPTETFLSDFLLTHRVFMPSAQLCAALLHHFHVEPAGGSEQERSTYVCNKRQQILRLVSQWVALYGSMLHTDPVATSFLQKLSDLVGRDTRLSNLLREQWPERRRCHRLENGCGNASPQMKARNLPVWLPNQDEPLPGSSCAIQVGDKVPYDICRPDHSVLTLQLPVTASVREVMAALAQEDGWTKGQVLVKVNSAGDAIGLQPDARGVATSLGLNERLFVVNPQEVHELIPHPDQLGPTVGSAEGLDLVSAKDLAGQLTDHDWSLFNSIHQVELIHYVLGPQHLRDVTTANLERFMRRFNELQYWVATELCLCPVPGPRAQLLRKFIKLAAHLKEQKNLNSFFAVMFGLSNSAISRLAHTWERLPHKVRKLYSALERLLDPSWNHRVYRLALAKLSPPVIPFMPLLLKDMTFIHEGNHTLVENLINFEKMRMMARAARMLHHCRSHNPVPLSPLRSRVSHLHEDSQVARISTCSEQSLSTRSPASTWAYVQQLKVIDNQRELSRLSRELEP
Experiment: qHTS for Agonist of cAMP-regulated guanine nucleotide exchange factor 3 (EPAC1): primary screen; also: nearly all actives have a fitted effect of over 60% in size
Details: biochemical assay; series mostly up to 154 µM; activation: at the top concentration
Excerpt: In multi-cellular eukaryotic organisms, the effects of cAMP are transduced by two ubiquitously-expressed intracellular cAMP receptors, the classic protein kinase A/cAMP-dependent protein kinase (PKA/cAPK) and the more recently discovered exchange protein directly activated by cAMP/cAMP-regulated guanine nucleotide exchange factor (EPAC/cAMP-GEF). Both PKA and EPAC are ubiquitously expressed in all tissues, and an increase in intracellular cAMP levels will lead to the activation of both PKA and EPAC. Therefore, careful dissections of the individual role and relative contribution of EPAC and PKA within the overall cAMP signaling in various model systems are critical for further elucidating the mechanism of cAMP signaling. To date no EPAC-specific antagonists and agonist, as well as isoform-specific agonists have been reported, and developing EPAC-specific pharmacological probes to determine the physiological functions that EPAC play in the overall cAMP-mediated signaling remains a major challenge within the research field. Furthermore, identified regulators of EPAC may lead to new mechanism-based therapeutic strategies specifically targeting the EPAC / cAMP-signaling components as EPAC has been implicated to play important roles in major human pathological conditions such as diabetes, heart disease, and cancer.
This qHTS will be used to screen the Molecular Libraries Small Molecule Repository (MLSMR) as a concentration-titration series using the NCGC unique quantitative screening (qHTS) platform to find activators for EPAC1. In addition, this assay will also be used as a counterscreen for the EPAC2 qHTS. This fluorescent based assay is developed and validated for EPAC1 that measures exchange using EPAC effector Rap1 complex with BODIPY-GDP, a GDP analog with a tethered fluorophores. Activators are identified by monitoring the change in fluorescence signal as the exchanged free BODIPY-GDP has a reduced fluorescence compared to Rap1-bound BODIPY-GDP. Increase in signal (activation) is the desired outcome for the EPAC1 agonist while no activity in this assay is desired for the EPAC2 agonist counterscreen.
[1] de Rooij, J., Zwartkruis, F. J., Verheijen, M. H., Cool, R. H., Nijman, S. M., Wittinghofer, A., and Bos, J.L. (1998) Nature 396, 474-477
NIH Chemical Genomics Center [NCGC]
NIH Molecular Libraries Probe Centers Network [MLPCN]
Assay Submitter (PI): Xiaodong Cheng, The University of Texas Medical Branch
Briefly, three uL of reagents (100 nM EPAC1, 250 nM RAP1B-BODIPY-GDP, 50 uM GDP) were dispensed into a 1536-well Greiner black solid-bottom medium binding assay plate. Controls and test compounds (23 nL) were transferred to the plate via a Kalypsys pin tool equipped with a 1536-pin array. The plates were centrifuged at 1,000 rpm for 15 seconds followed by 5 minute incubation at room temperature. The assay plates were read at 5 minute intervals for 30 minutes in the ViewLux plate reader using 480nm excitation and 540nm emission filters. The results were normalized to the agonist positive control of 6.5 mM cAMP.
Potency is read from the fitted curve at half-maximal effect.

`N#CCCCn1c(O)c(N=NC(=O)C(O)c2ccccc2)c2ccccc21` (centres undefined) was tested. Which “activation” value did it give?
The value was 6.57% (inactive).

Which “activation” value does the source give for `Cc1ccc(Cl)cc1NC(=O)COC(=O)CC(C)(C)C` here?
The value was 2.13% (inactive).

How did the “activation” value turn out when `O=C(NCCc1ccco1)C(=O)NCCC1CCCCN1S(=O)(=O)c1ccccc1` (centres undefined) was run?
The value was 1.6% (inactive).

With `COc1ccc(C(=O)COC(=O)Cn2cnc3c2c(=O)n(C)c(=O)n3C)c(OC)c1` as the molecule, how does the “activation” value read?
Its value is 10.1% (inactive).

For `Cc1ccccc1NC(=O)C1CCCN(C(=O)NCc2ccccc2)C1` (centres undefined), which “activation” value is on record?
Its value is -0.75% (inactive).

`COC(=O)C(Cc1c[nH]c2ccccc12)NC(=O)CCNC(=O)c1ccco1` (centres undefined) was tested. Which “activation” value did it give?
The value was -7.71% (inactive).

For `CCc1cccc(CC)c1N1C(=O)CC(Sc2ccccc2N)C1=O` (centres undefined), which “activation” value is on record?
Its value is 8.79% (inactive).

How did the “activation” value turn out when `CN1CCN(Cc2nc3c(c(=O)n(C)c(=O)n3C)n2Cc2cccc3ccccc23)CC1` was run?
Its value is -10.8% (inactive).

How did the “activation” value turn out when `Cc1ccccc1Cn1c2ccccc2c2cnn(CC(=O)NCc3ccco3)c(=O)c21` was run?
The value was -17.4% (inactive).

With `CCCCCn1c(SCCC(C)C)nc2c1c(=O)[nH]c(=O)n2C` as the molecule, how does the “activation” value read?
The value was -27.6% (inactive).

Which Potency does the source give for `CCN(CC)c1ccc2oc(=O)c(C)nc2c1` here?
Its Potency is 100 µM (active).

Which “activation” value does the source give for `CCN(CC)S(=O)(=O)c1cc([N+](=O)[O-])ccc1NNC(=O)Nc1ccccc1` here?
The value was 17% (inactive).

`COc1ccc(C2NCCCC2c2ccccc2)cc1` (centres undefined) was tested. Which “activation” value did it give?
The value was -6.92% (inactive).

How did the “activation” value turn out when `Cc1cccc(-c2nc(CS(=O)CC(=O)NC(C)CCc3ccccc3)c(C)o2)c1` (centres undefined) was run?
Its value is 4.27% (inactive).

With `Cc1ccccc1N1C(=O)C2ON(c3ccccc3)C(c3ccncc3)C2C1=O` (centres undefined) as the molecule, how does the “activation” value read?
The value was 14.8% (inactive).

`COc1ccc(NC(=O)C2CCC(CNS(=O)(=O)c3csc(C(N)=O)c3)CC2)cc1OC` (centres undefined) was tested. Which “activation” value did it give?
The value was -7.96% (inactive).

Which “activation” value does the source give for `COc1cccc(C(=O)N2CCC(n3nccc3NC(=O)C3CCOC3)CC2)c1` (centres undefined) here?
Its value is 7.16% (inactive).

For `COCCn1c(SCC(=O)N2CCCCCC2)nc2c(c1=O)SCC2`, which “activation” value is on record?
The value was 0.332% (inactive).

Which “activation” value does the source give for `C=CCN(CC=C)C(=O)COC(=O)c1n[nH]c2ccccc12` here?
The value was 6.61% (inactive).

Which “activation” value does the source give for `Cc1cc(NS(=O)(=O)c2ccc(NC(=O)C(C)Oc3cccc(C)c3C)cc2)nc(C)n1` (centres undefined) here?
Its value is 2.53% (inactive).

Which “activation” value does the source give for `N#C/C(=C\N1CCOCC1)S(=O)(=O)c1ccc(Cl)cc1` here?
The value was 4.86% (inactive).

Which “activation” value does the source give for `O=C(NC(C(=O)NCCN1CCOCC1)C12CC3CC(CC(C3)C1)C2)C1CCCCC1` (centres undefined) here?
Its value is -4.95% (inactive).

Which “activation” value does the source give for `CC(=O)Nc1ccc(NC(=O)CN2C(=O)COc3ccc(S(=O)(=O)N4CCCCC4)cc32)cc1` here?
Its value is 15.4% (inactive).

With `CCCc1ccc(OCC(O)CN2CCN(CCO)CC2)cc1` (centres undefined) as the molecule, how does the “activation” value read?
The value was 11% (inactive).

For `Cc1ccc(Cl)cc1NC(=O)COC(=O)C1CCCCC1`, which “activation” value is on record?
Its value is -2.39% (inactive).

For `CCOC(=O)[C@]12CCCC=C1N(Cc1ccc(Cl)cc1Cl)C(=O)[C@H](CC(=O)N1CCCCC1)C2`, which “activation” value is on record?
The value was -4.78% (inactive).

Which “activation” value does the source give for `Cc1nc(NC(=O)C23CCC(C)(C(=O)O2)C3(C)C)sc1C` (centres undefined) here?
Its value is 4.04% (inactive).

How did the “activation” value turn out when `C(#CCN1CCOCC1)CCCN1CCOCC1` was run?
Its value is -5.58% (inactive).

With `CC(C)(C)c1ccc(SCCc2ccncc2)cc1` as the molecule, how does the “activation” value read?
Its value is 2.65% (inactive).

For `O=C(NCCC1CCCCN1S(=O)(=O)c1ccccc1)C(=O)NCC1CCCO1` (centres undefined), which “activation” value is on record?
Its value is -5.17% (inactive).

How did the “activation” value turn out when `Cc1ccc(S(=O)(=O)N2CCCCC2)cc1C(=O)N(C)CC(=O)Nc1cccc(F)c1` was run?
Its value is -1.63% (inactive).

`Cc1cc(C)cc(NC(=O)C(c2ccccc2)N2CCN(CC(=O)N3CCCC3)CC2)c1` (centres undefined) was tested. Which “activation” value did it give?
The value was 4.7% (inactive).

`COC(=O)[C@@]1(C)[C@H]2C(=O)N(Cc3ccccc3)C(=O)[C@H]2[C@H]2CN=C(SCC3CC3)N21` was tested. Which “activation” value did it give?
The value was -7.77% (inactive).

`O=C(NC(=S)Nc1ccc(Br)cc1F)C1CCCCC1` was tested. Which “activation” value did it give?
The value was 7.55% (inactive).

Which “activation” value does the source give for `O=C1CCC(=O)N1CCOP1(=O)COc2ccccc2OC1` here?
The value was 6.29% (inactive).

How did the “activation” value turn out when `Cc1ccc2c(CSc3nncs3)cc(=O)oc2c1` was run?
The value was -3.69% (inactive).

With `CC(=O)Oc1ccc(Cn2c(C)c(C(=O)NCc3ccc(C#N)cc3)sc2=O)cc1` as the molecule, how does the “activation” value read?
Its value is 4.44% (inactive).

`O=C(CCN1C(=O)c2ccncc2C1=O)Nc1cc(F)ccc1F` was tested. Which “activation” value did it give?
Its value is -22% (inactive).

With `COc1ccccc1NC(=O)CSc1nnc(CNC(=O)c2ccccc2F)o1` as the molecule, how does the “activation” value read?
The value was -8.7% (inactive).

For `Cc1cc(NC(=O)/C=C/C(=O)N(c2ccccc2C)C(C(=O)NC2CCCC2)c2ccc(F)cc2)no1` (centres undefined), which “activation” value is on record?
Its value is 15.6% (inactive).

How did the “activation” value turn out when `Cc1cccc(CCNS(=O)(=O)c2ccc(S(=O)(=O)NC3CCCC3)cc2)c1` was run?
Its value is 0.785% (inactive).

`O=C1CC2(CC(c3ccc(Cl)cc3)=NO2)C(=O)N1c1ccccc1` (centres undefined) was tested. Which “activation” value did it give?
Its value is 1.17% (inactive).

With `COc1cccc(-c2ccc3c(c2)S(=O)(=O)c2cccc(C(=O)O)c2C3=O)c1OC` as the molecule, how does the “activation” value read?
Its value is 9.43% (inactive).

`Cc1cc2nc3c(=O)n(Cc4ccccc4)c(=O)[nH]c3nc2cc1N` was tested. Which Potency did it give?
Its Potency is 100 µM (active).

Which “activation” value does the source give for `COCC(C)n1c(C)cc(C(=O)CSc2cc(C)c3ccccc3n2)c1C` (centres undefined) here?
The value was 15.4% (inactive).

With `Cc1ccc(OCC(=O)Nc2ccccc2Sc2ccc(Cl)cc2)c([N+](=O)[O-])n1` as the molecule, how does the “activation” value read?
Its value is 21.3% (inactive).

Which Potency does the source give for `CCOC(=O)c1ccccc1NC(=O)COC(=O)C(Cc1c[nH]c2ccccc12)NC(C)=O` (centres undefined) here?
Its Potency is 112 µM (active).

`Oc1ccc2ccc3cccc[n+]3c2c1` was tested. Which Potency did it give?
The Potency was 89.1 µM (active).

How did the “activation” value turn out when `O=C(O)C1=C[C@H](c2cccs2)C[C@H](OCCCCO)O1` was run?
The value was 9.46% (inactive).

For `O=C(NCCC1CCCCN1S(=O)(=O)c1ccc(Cl)cc1)C(=O)NCc1ccco1` (centres undefined), which Potency is on record?
Its Potency is 50.1 µM (active).

With `CCOC(=O)C1CCN(C(=O)CSc2cc(=O)n(C)c3ccccc23)CC1` as the molecule, how does the “activation” value read?
The value was 0% (inactive).

`CCOc1ccc(CC(=O)Nc2ccc(S(=O)(=O)Nc3cc(C)on3)cc2)cc1OCC` was tested. Which “activation” value did it give?
Its value is -2.8% (inactive).

Which “activation” value does the source give for `CS(=O)(=O)/C(C#N)=C/c1cccn1S(=O)(=O)c1ccc([N+](=O)[O-])cc1` here?
The value was -9.53% (inactive).

Which “activation” value does the source give for `O=c1ccc2c(-c3ccccc3S(=O)(=O)O)c3ccc(O)c(O)c3oc-2c1O` here?
The value was -10.7% (inactive).
